According to PubChem BioAssay (Tox21):
Records with an inconclusive call do not appear. Active and inactive are the calls of the source. Unless noted, calls follow the shape of the dose curve; as a rule, active = well fitted curve in the direction sought with a large enough effect in the repeat runs; inconclusive = weak or mixed curves; inactive = flat fitted curve, though single readings scatter.

Legend:
[1] = qHTS assay to test for compound auto fluorescence at 535 nm (green) in HEK293 cells (AID 720680)
[2] = qHTS assay to test for compound auto fluorescence at 460 nm (blue) in HEK293 cell free culture (AID 720681)
Outline: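 Blue fluorescence (Ex 405/Em 460 nm, triamterene-equivalent) was read immediately after pin transfer of compound or DMSO into medium (DMEM, 10% FBS) without cells.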

[3] = qHTS assay to test for compound auto fluorescence at 535 nm (green) in HEK293 cell free culture (AID 720682)
Outline: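 Each library compound, or DMSO control, is added by pintool to medium alone, comprising DMEM and 10% FBS. Emission at 535 nm following 485 nm excitation is quantified against fluorescein.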

[4] = qHTS assay to test for compound auto fluorescence at 590 nm (red) in HEK293 cell free culture (AID 720683)
Outline: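 Red-channel autofluorescence of compounds in culture medium (DMEM, 10% FBS), no cells, measured at 540/590 nm. Rose Bengal sodium is the reference fluorophore for equivalence.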

[5] = qHTS assay to test for compound auto fluorescence at 590 nm (red) in HepG2 cell free culture (AID 720684)
Outline: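 Steps: dispense MEM/10% FBS medium, no cells; pin compound or DMSO vehicle; read red channel, Ex/Em 540/590 nm. Output given as Rose Bengal sodium equivalents.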

[6] = qHTS assay to test for compound auto fluorescence at 460 nm (blue) in HepG2 cell free culture (AID 720685)
Outline: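 Compound (23 nL) or DMSO pinned into cell-free MEM with 10% FBS; blue fluorescence read at 405/460 nm excitation/emission, expressed as auto-fluorescence equivalency to triamterene.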

[7] = qHTS assay to test for compound auto fluorescence at 535 nm (green) in HepG2 cell free culture (AID 720686)
[8] = qHTS assay to test for compound auto fluorescence at 460 nm (blue) in HepG2 cells (AID 720687)
Outline: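 Blue-channel autofluorescence (Ex/Em 405/460 nm, triamterene-equivalent) was measured after 1 hr compound exposure at 37 C, 5% CO2. Cells were HepG2, plated overnight at 37 C in MEM plus 10% FBS.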

[9] = molecular target: Glucocorticoid receptor (Homo sapiens) (UniProt P04150); test: qHTS assay to identify small molecule agonists of the glucocorticoid receptor (GR) signaling pathway (AID 720691; active = well fitted activation curve with a large enough effect in the signal ratio in the repeat runs, not every such curve was filed as active; the % refers to the signal ratio)
Sequence of Glucocorticoid receptor (Homo sapiens) (P04150 whole entry, looked up): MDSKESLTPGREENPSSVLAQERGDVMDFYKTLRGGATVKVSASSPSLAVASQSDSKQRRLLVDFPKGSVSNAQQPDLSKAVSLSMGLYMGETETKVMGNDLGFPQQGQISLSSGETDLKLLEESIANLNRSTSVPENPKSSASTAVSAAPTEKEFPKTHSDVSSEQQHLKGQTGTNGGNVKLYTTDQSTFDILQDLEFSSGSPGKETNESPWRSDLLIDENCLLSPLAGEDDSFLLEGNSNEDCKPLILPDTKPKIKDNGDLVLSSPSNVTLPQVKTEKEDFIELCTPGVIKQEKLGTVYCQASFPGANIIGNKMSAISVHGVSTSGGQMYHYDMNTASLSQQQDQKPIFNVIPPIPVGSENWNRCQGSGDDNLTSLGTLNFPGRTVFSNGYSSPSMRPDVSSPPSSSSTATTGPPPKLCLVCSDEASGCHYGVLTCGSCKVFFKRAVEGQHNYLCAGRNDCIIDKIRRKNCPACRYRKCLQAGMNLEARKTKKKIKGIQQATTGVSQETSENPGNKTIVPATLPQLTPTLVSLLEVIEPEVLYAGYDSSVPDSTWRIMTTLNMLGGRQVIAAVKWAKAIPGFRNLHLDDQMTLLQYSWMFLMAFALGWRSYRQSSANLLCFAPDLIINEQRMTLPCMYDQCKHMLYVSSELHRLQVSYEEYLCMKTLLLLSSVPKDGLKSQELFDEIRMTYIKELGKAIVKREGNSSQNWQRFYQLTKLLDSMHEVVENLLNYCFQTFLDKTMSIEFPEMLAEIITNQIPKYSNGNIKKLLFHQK
Outline: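 Fluorescence intensity from LiveBLAzer B/G FRET substrate (2 h, room temperature) reports beta-lactamase expression driven by the glucocorticoid response element in GR-bla HeLa cells after 18 h compound exposure at 37 C.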

Measured: Potency

CCNC(=O)NCc1cccc(Cl)c1
not listed: [9]
inactive: all other assays above

c1ccc2c(CC3=NCCN3)cccc2c1
not listed: [9]
inactive: all other assays above

CSc1cnccn1
not listed: [8] | [9]
inactive: all other assays above

CC(O)COC(C)(C)C (stereo not drawn)
not listed: [9]
inactive: all other assays above

CC(C)=CCC/C(C)=C/COC=O
not listed: [9]
inactive: all other assays above

CO[Si](CCCn1c(=O)n(CCC[Si](OC)(OC)OC)c(=O)n(CCC[Si](OC)(OC)OC)c1=O)(OC)OC
not listed: [9]
inactive: all other assays above

O=C(O)CONC(=O)c1ccccc1
not listed: [9]
inactive: all other assays above

C[C@]12CCC(=O)C=C1CC[C@H]1[C@@H]3CC[C@](O)(C(=O)CO)[C@@]3(C)C[C@H](O)[C@@]12F
not listed: [9]
inactive: all other assays above

C=CCCCCCCCCC(=O)OCCCC
not listed: [9]
inactive: all other assays above

C=C(C)[C@@H]1CC=C(C)CC1
not listed: [8] | [9]
inactive: all other assays above

Cc1cc(-c2ccccc2)nnc1NCCN1CCOCC1
not listed: [9]
inactive: all other assays above

c1ccc(B(c2ccccc2)c2ccccc2)cc1
inactive: all assays above

CC(C)CCOC(=O)c1ccccc1
not listed: [9]
inactive: all other assays above

CCCCCCCCCCCCCBr
not listed: [9]
inactive: all other assays above

COP(=O)(O)OP(=O)(O)OC
not listed: [9]
inactive: all other assays above

CCCCCCC1(C)CCC(=O)O1 (stereo not drawn)
not listed: [9]
inactive: all other assays above

COc1cc2c(cc1OC)C(=O)C(CC1CCN(Cc3ccccc3)CC1)C2 (stereo not drawn)
not listed: [8] | [9]
inactive: all other assays above

N#Cc1cscn1
not listed: [9]
inactive: all other assays above

CCOc1cccc(N)c1
not listed: [9]
inactive: all other assays above

Cc1ccc(C)c([N+](=O)[O-])c1
not listed: [9]
inactive: all other assays above

CO[C@@]1(NC(=O)Cc2cccs2)C(=O)N2C(C(=O)O)=C(COC(N)=O)CS[C@@H]21
not listed: [8] | [9]
inactive: all other assays above

CC(C)[C@H]1CC[C@H](C)C[C@@H]1O
not listed: [9]
inactive: all other assays above

CC(C)(CO)C(O)C(=O)NCCCO (stereo not drawn)
not listed: [8] | [9]
inactive: all other assays above

C=CC(=O)CCCCC
not listed: [9]
inactive: all other assays above

Cc1ccc(C(=O)O)cc1[N+](=O)[O-]
not listed: [9]
inactive: all other assays above

CCOC(CN1CCN(CC(C)C(=O)c2ccccc2)CC1)c1ccccc1 (stereo not drawn)
not listed: [9]
inactive: all other assays above

CCCCC1CCC(O)CC1 (stereo not drawn)
not listed: [9]
inactive: all other assays above

NCC1(Cc2noc(=O)[nH]2)CCCCC1
not listed: [9]
inactive: all other assays above

Cn1nnc2c(C(N)=O)ncn2c1=O
not listed: [9]
inactive: all other assays above
